Measured values taken from PubChem BioAssay (Tox21).
Records with an inconclusive call do not appear. The source made the active and inactive calls. Unless noted, calls come from the whole dose curve; as a rule, active = well fitted curve in the direction sought with a large enough effect in the repeat runs; inconclusive = weak or mixed curves; inactive = no such curve, though single readings can be large; an effect the other way counts as inactive or inconclusive.

Tests used:
[1] = qHTS assay to identify small molecule antagonists of the vitamin D receptor (VDR) signaling pathway - cell viability counter screen (AID 743225); note: nearly all actives have a fitted effect of over 50% in size
Procedure, shortened: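 Cells (VDR-UAS-bla HEK 293T) are plated, rested 4 h at 37C, dosed with compound and 3 nM final 1-alpha,25-dihydroxy vitamin D3, and incubated 16 h. Viability is taken from CellTiter-Glo luminescence in the reporter wells.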

[2] = qHTS assay to identify small molecule agonists of the NFkB signaling pathway (AID 1159509; active = well fitted curve in the direction sought with a large enough effect in the signal ratio in the repeat runs, not every such curve was filed as active; the % refers to the signal ratio; note: series mostly up to about 61 µM)
Procedure, shortened: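 After overnight attachment, reporter cells received test compounds, DMSO or positive controls and were incubated 5 hr at 37 C. FRET substrate was then added for 1.5 hr at room temperature before dual-emission fluorescence reading.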

[3] = qHTS assay to identify small molecule agonists of the NFkB signaling pathway - cell viability counter screen (AID 1159515; calls by dose curve; note: series mostly up to about 61 µM; nearly all actives have a fitted effect of over 55% in size)
Procedure, shortened: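 Using the same wells as the NFkB reporter read, ME-180 NFkB-bla cells given compounds for 5 hr were assessed for viability via CellTiter-Glo, with luminescence taken after a 30 min room-temperature incubation.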

[4] = qHTS assay to identify small molecule agonists of the endoplasmic reticulum stress response signaling pathway (AID 1159516; active = well fitted activation curve with a large enough effect in the signal ratio in the repeat runs, not every such curve was filed as active; the % refers to the signal ratio)
Procedure, shortened: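 An ESRE-bla HeLa cell assay: compounds were pin-transferred from DMSO onto overnight-plated cells and left 5 hr at 37 C. Substrate was then loaded for 2 hr at room temperature before reading fluorescence at 460 nm and 530 nm.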

[5] = qHTS assay to identify small molecule agonists of the endoplasmic reticulum stress response signaling pathway - cell viability counter screen (AID 1159517; calls by dose curve;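 note: HeLa cells carrying an ER stress response element beta-lactamase reporter; series mostly up to about 61 µM; nearly all actives have a fitted effect of over 50% in size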)
Procedure, shortened: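 Luminescence readout: CellTiter-Glo, 30 min RT, same wells as the ESRE-bla reporter read. HeLa ESRE-bla, 1,500 cells/well, o/n 37 C; cpd 5 hr 37 C/5% CO2.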

[6] = qHTS assay to identify small molecule antagonists of the retinoid-related orphan receptor gamma (ROR-gamma) signaling pathway - cell viability counter screen (AID 1159520); note: nearly all actives have a fitted effect of over 50% in size
Procedure, shortened: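 Tet-on ROR gamma CHO cells (1,000/well) were plated 4 hr, given compounds in DMSO for 2 hr at 37 C, then induced with 1 uM final doxycycline for 16 hr. Viability was read as ATP by CellTiter-Glo luminescence after 30 min.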

[7] = biological target: Nuclear receptor ROR-gamma (Homo sapiens) (UniProt P51449); test: qHTS assay to identify small molecule antagonists of the retinoid-related orphan receptor gamma (ROR-gamma) signaling pathway (AID 1159521;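 note: CHO cells with doxycycline inducible ROR-gamma driving an RORE luciferase reporter; top concentration of the series differs between compounds; nearly all actives have a fitted effect of over 50% in size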)
Procedure, shortened: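 RORγ antagonism is scored from reduced reporter luminescence in Tet-on CHO cells. Induction used 1 uM final doxycycline hyclate for 16 h at 37 C, following a 2 h compound exposure.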

[8] = qHTS assay to identify small molecule agonists of the AP-1 signaling pathway - cell viability counter screen (AID 1159525; calls by dose curve; note: nearly all actives have a fitted effect of over 55% in size)
Procedure, shortened: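 ME-180 AP-1-bla, 2500 cells/well, Opti-MEM + 0.5% dialyzed FBS; overnight 37 °C; cpd 15-pt titration, 5 h 37 °C; CellTiter-Glo 30 min RT; luminescence read; normalised to TOAB and DMSO controls.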

[9] = qHTS assay to identify small molecule agonists of the AP-1 signaling pathway (AID 1159526; calls by dose curve)
[10] = biological target: Retinoic acid receptor RXR-alpha (Homo sapiens) (UniProt P19793); test: qHTS assay to identify small molecule agonists of the RXR signaling pathway (AID 1159527; calls by dose curve; note: nearly all actives have a fitted effect of over 35% in size)
Chain of Retinoic acid receptor RXR-alpha (Homo sapiens) (P19793 whole entry, looked up): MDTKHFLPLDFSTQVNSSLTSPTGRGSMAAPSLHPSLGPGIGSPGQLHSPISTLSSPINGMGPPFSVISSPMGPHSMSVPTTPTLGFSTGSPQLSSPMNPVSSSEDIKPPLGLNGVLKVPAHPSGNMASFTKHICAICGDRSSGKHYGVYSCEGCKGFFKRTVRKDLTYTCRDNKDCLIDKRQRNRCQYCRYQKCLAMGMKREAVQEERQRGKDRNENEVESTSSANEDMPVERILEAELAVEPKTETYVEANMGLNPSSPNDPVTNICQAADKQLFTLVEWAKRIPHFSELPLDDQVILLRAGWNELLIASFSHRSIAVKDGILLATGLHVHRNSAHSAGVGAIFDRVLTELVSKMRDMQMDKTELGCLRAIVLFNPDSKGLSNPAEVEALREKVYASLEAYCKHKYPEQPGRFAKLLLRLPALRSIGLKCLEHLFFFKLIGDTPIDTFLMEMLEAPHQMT
Procedure, shortened: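 qHTS of the Tox21 10K library in GeneBLAzer RXR-alpha HEK 293T cells carrying a beta-lactamase reporter […]; 16 hr treatment, 9-cis retinoic acid as agonist control, FRET read-out.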

[11] = qHTS assay to identify small molecule agonists of the RXR signaling pathway - cell viability counter screen (AID 1159529)
Procedure, shortened: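 Cell viability is measured by CellTiter-Glo luminescence, 30 min at room temperature, in wells already read for beta-lactamase. Engineered HEK 293T cells (RXR-alpha-UAS-bla) are dosed 16 hr at 37 C. Tetraoctyl ammonium bromide serves as positive control.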

[12] = qHTS assay to identify small molecule antagonists of the retinoid acid receptor (RAR) signaling pathway - cell viability counter screen (AID 1159551); note: nearly all actives have a fitted effect of over 35% in size
Procedure, shortened: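 Retinol-stimulated (1 uM final) C3RL4 cells, compound 6 h, 37 C; readout CellTiter-Glo luminescence (ATP) after 30 min RT incubation.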

[13] = qHTS assay to identify small molecule antagonists of the retinoic acid receptor (RAR) signaling pathway (AID 1159552; note: nearly all actives have a fitted effect of over 50% in size)
Procedure, shortened: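 Quantitative HTS in C3RL4 RARE-luciferase reporter cells. Compounds were added with 1 uM (final) retinol; luminescence was read after 6 hr.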

[14] = qHTS assay to identify small molecule agonists of the retinoic acid receptor (RAR) signaling pathway (AID 1159553)
Procedure, shortened: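 Reporter readout comes from luciferase under RARE control in C3RL4 cells; compound exposure lasts 6 hr at 37 C in 5% CO2, and luminescence is recorded following a 30 min room-temperature incubation with reagent.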

[15] = qHTS assay to identify small molecule antagonists of the estrogen related receptor (ERR) signaling pathway - cell viability counter screen (AID 1224818);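 note: series mostly up to about 46 µM; viability measured after 17.5 h of compound exposure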
Procedure, shortened: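 After a 6 h pre-incubation, ERR cells were dosed by pin tool with compounds, positive/negative controls or DMSO alone. Following 17.5 h at 37 C and 30 min with CellTiter-Fluor, fluorescence was recorded.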

[16] = qHTS assay to identify small molecule antagonists of the estrogen related receptor (ERR) signaling pathway (AID 1224819)
Procedure, shortened: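 Luminescence readout (One-Glo, 30 min, RT) of ERR cell line after 18 h compound exposure at 37 C; cells seeded 2,000/well, pre-incubated 6 h, compounds pinned from DMSO stocks.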

[17] = qHTS assay to identify small molecule agonists of the estrogen related receptor (ERR) signaling pathway (AID 1224820)
Procedure, shortened: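 Quantitative HTS of the LOPAC library used NTP ERR reporter cells treated 18 h at 37 C. Signal is luminescence after One-Glo addition and a 30 min room-temperature incubation.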

[18] = tested on: estrogen-related receptor alpha (ERRalpha) with PGC-1alpha coactivator, human; test: qHTS assay to identify small molecule antagonists of the estrogen related receptor signaling pathway with the pleiotropic PPARgamma coactivator (PGC) (AID 1224821; calls by dose curve)
Procedure, shortened: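 Quantitative HTS for antagonism: PGC/ERR cells received compounds after 6 h attachment and were incubated 18 h at 37 C, with luminescence (One-Glo) as the endpoint.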

[19] = qHTS assay to identify small molecule antagonists of the estrogen related receptor signaling pathway with the pleiotropic PPARgamma coactivator (PGC) cell viability counter screen (AID 1224822;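 note: series mostly up to about 46 µM; viability read after 17.5 h compound exposure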)
Procedure, shortened: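 PGC/ERR cells were plated at 2,000 per well and allowed 6 h to settle before compound addition. Following 17.5 h at 37 C, CellTiter-Fluor reagent was added and fluorescence was read 30 min later.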

[20] = qHTS assay to identify small molecule agonists of the estrogen related receptor signaling pathway with the pleiotropic PPARgamma coactivator (PGC) (AID 1224823)
Procedure, shortened: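 Cell-based luciferase assay in the NTP-supplied PGC/ERR line, 2,000 cells/well; 18 h compound exposure at 37 C, luminescence after One-Glo.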

Measured: Potency

COC(=O)[C@@H](N)CCCN/C(N)=N/[N+](=O)[O-]
not listed: [14] | [15] | [16] | [17] | [18] | [19] | [20]
inactive: all other assays above

CCCCCCCC(=O)Cl
not listed: [15] | [16] | [17] | [18] | [19] | [20]
inactive: all other assays above

C=CCCC#N
not listed: [15] | [16] | [17] | [18] | [19] | [20]
inactive: all other assays above

C=C(Cl)CCl
not listed: [15] | [16] | [17] | [18] | [19] | [20]
inactive: all other assays above

O=C(Cl)c1ccccc1
not listed: [14] | [15] | [16] | [17] | [18] | [19] | [20]
inactive: all other assays above

Clc1ccc(C(Cl)(Cl)Cl)cn1
not listed: [14] | [15] | [16] | [17] | [18] | [19] | [20]
inactive: all other assays above

CN(C)C(=O)Oc1cc(OC(=O)N(C)C)cc(C(O)CNC(C)(C)C)c1 (stereo not given)
not listed: [14] | [15] | [16] | [17] | [18] | [19] | [20]
inactive: all other assays above

CC[C@@H](CO)NC(=O)[C@@H]1C=C2c3cccc4c3c(cn4C)C[C@H]2N(C)C1
not listed: [10]
inactive: all other assays above

Cc1cc(OC(=O)N(C)C)nn1C(=O)N(C)C
not listed: [15] | [16] | [17] | [18] | [19] | [20]
inactive: all other assays above

ClCCCCl
not listed: [14] | [15] | [16] | [17] | [18] | [19] | [20]
inactive: all other assays above
